Screening data as filed in PubChem.
AGP1 TOR yeast: alters AGP1-GFP fluorescence in TOR pathway yeast screen. S. cerevisiae AGP1-GFP multiplex flow cytometry, 3 h; GFP as percent of DMSO wells. GFP response vs DMSO, % at 10 µM. 320,000 tested, 0.02% active. AID 2066;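 active = GFP response relative to DMSO above a set limit, near screen average plus 3 SD, cut at about 150% in these data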;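 note: median GFP channel fluorescence of the gated AGP1 strain per well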
MEP2 TOR yeast: yeast TOR pathway MEP2-GFP modulation; S. cerevisiae MEP2-GFP strain, flow cytometry GFP, 3 h; 100% = DMSO control level; GFP response vs DMSO, % at 10 µM; 330,000 tested, 0.51% active; AID 2016;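 active = GFP response versus DMSO above a set limit, roughly screen mean plus 3 SD, cut at about 180% in these data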;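 note: median GFP fluorescence of the barcode-gated MEP2-GFP cells per well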
LAP4 TOR yeast: modulators of TOR pathway LAP4-GFP in S. cerevisiae; S. cerevisiae LAP4-GFP multiplex, flow cytometry GFP, 3 h; median GFP as percent of DMSO wells; GFP response vs DMSO, % at 10 µM; 320,000 tested, 0.34% active; AID 2023;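 active = GFP response vs DMSO above a set limit, about the screen mean plus 3 SD, cut at about 150% in these data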
CIT2 TOR yeast: yeast TOR pathway CIT2-GFP modulation. GFP response vs DMSO, % at 10 µM. S. cerevisiae CIT2-GFP strain, flow cytometry, 3 h; 100 means same as DMSO wells. 320,000 tested, 0.065% active;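 active = GFP response relative to DMSO above a set limit, near the screen mean plus 3 SD, cut at about 150% in these data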;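 note: ratio of well median GFP fluorescence to mean of DMSO wells on the plate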
RPL19A-GFP yeast: modulators of TOR pathway RPL19A-GFP in S. cerevisiae. S. cerevisiae RPL19A-GFP strain, flow cytometry, 3 h; hits give low values. AID 2025. percent response vs DMSO, % at 10 µM. 330,000 tested, 0.3% active;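 active = percent response vs DMSO below 50%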;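 note: median channel GFP fluorescence of the barcoded RPL19A-GFP strain; lower means less RPL19A-GFP as with rapamycin TOR inhibition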
Efflux pump mplx: inhibitors of Candida antifungal efflux pumps expressed in yeast; S. cerevisiae Candida pump triplex, Nile Red efflux; inhibition, % at 10 µM; 330,000 tested, 0.44% active;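 active = plate passing quality check with inhibition over a set limit, or well fluorescence over plate mean plus 4 SD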;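 note: Nile Red retained in pooled yeast measured as flow cytometry median fluorescence; higher means more Nile Red kept so more efflux inhibition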
Cmpd fluor yeast: compound fluorescence in yeast efflux pump counter-screen | 1,700 tested, 4% active | fluorescence ratio to DMSO, % at 10 µM | S. cerevisiae AD/pABC3, flow cytometry | AID 588517 | shares compounds with Efflux pump mplx;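 active = fluorescence ratio to DMSO above its plate's cutoff, the plate mean ratio plus 5 SD, cut at about 210% in these data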;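 note: unstained yeast with no Nile Red so the signal is compound autofluorescence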
Mdr1 pump inh: blocks the Candida albicans Mdr1 efflux pump in yeast; shares compounds with Efflux pump mplx; S. cerevisiae AD/CaMDR1, Nile Red efflux, flow cytometry; 1,700 tested, 1% active; inhibition, % at 10 µM; in the data active = inhibition above about 26%;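 note: higher means more Nile Red retained so more efflux inhibition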
Cdr2 pump inh: inhibitors of Candida albicans Cdr2 efflux pump. shares compounds with Efflux pump mplx. S. cerevisiae AD/CaCDR2, Nile Red retention, flow cytometry. Nile Red retention ratio vs DMSO, % at 10 µM. 1,700 tested, 4% active. AID 588520; in the data active = Nile Red retention ratio vs DMSO above about 190%;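 note: higher ratio means more blocking of Cdr2 efflux of the dye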
CaCdr1 efflux inh: Candida Cdr1 efflux pump inhibition; shares compounds with Efflux pump mplx; S. cerevisiae AD/CaCDR1, Nile Red efflux, flow cytometry; inhibition, % at 10 µM; 1,700 tested, 1% active; AID 588522;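 active = inhibition above the screen-wide mean plus twice its standard deviation, cut at about 32% in these data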
Each line names hits and unclear results; the compound was inactive in the other large screens (follow-up assays come after a bar, where shown); [ ] = dose if it differs, or a comment. Most compounds without a hit are left out; they make up all but 1.3% or so of the library.

Cc1ccc(OCC(=O)NNC(=O)CSc2ncc(C#N)c(N)n2)cc1	Efflux pump mplx 18 | Cmpd fluor yeast inactive | Mdr1 pump inh inactive | Cdr2 pump inh inactive | CaCdr1 efflux inh inactive
CC1CCCCC1NC(=O)CCS(=O)(=O)c1ccc(Cl)cc1 (configuration not stated)	none
C[C@H](NC(=O)c1nc[nH]c1C(=O)N[C@@H](CCCCN)C(=O)OC(C)(C)C)C(=O)OCc1ccccc1	none
O=C(O)CSc1cccc[n+]1[O-]	none
NS(=O)(=O)c1ccc(CCNC(=O)c2cc(-c3ccccc3)nc3ccccc23)cc1	Efflux pump mplx 21 | Cmpd fluor yeast inactive | Mdr1 pump inh inactive | Cdr2 pump inh inactive | CaCdr1 efflux inh inactive
O=C(c1ccccc1)N1CCN(C(=O)c2ccc3c(c2)OCO3)CC1	none
O=C(CSc1nc2ccc(Cl)cc2[nH]1)N1CCN(C(=O)c2ccco2)CC1	Efflux pump mplx 14 | Cmpd fluor yeast inactive | Mdr1 pump inh inactive | Cdr2 pump inh inactive | CaCdr1 efflux inh inactive
CCCCOc1ccc(NC2=NC3(CCCC3)N=C(N)N2)cc1	Efflux pump mplx 0.6 | Cmpd fluor yeast inactive | Mdr1 pump inh inactive | Cdr2 pump inh inactive | CaCdr1 efflux inh inactive
CC(Oc1ccccc1)C(=O)N(CCC1=CCCCC1)c1c(N)n(Cc2ccccc2)c(=O)[nH]c1=O (configuration not stated)	Efflux pump mplx 6.2 | Cmpd fluor yeast inactive | Mdr1 pump inh inactive | Cdr2 pump inh inactive | CaCdr1 efflux inh inactive
CN(C(=O)c1ccc(NC(=O)Cc2cccc(NC(=O)C3CCN(C(=O)c4ccccc4)CC3)c2)cc1)C1CCCC1	none
COc1ccc(Cl)cc1C(=O)Nc1nc(C)cc(C)n1	none
CCCn1c(C)cc(/C=C(\C#N)C(=O)OCC(=O)NC(=O)NC(C)(C)C)c1C	none
COc1ccccc1C(=O)Nc1ccc(Br)c2cccnc12	none
COc1ccc(/C=C2\SC(=S)N(CCCC(=O)Nc3cccc(C(=O)O)c3)C2=O)cc1OC	Efflux pump mplx 7.2 | Cmpd fluor yeast inactive | Mdr1 pump inh inactive | Cdr2 pump inh inactive | CaCdr1 efflux inh inactive
CCOc1ccccc1/C=N/NC(=O)c1nnn(-c2nonc2N)c1CN1CCC(C)CC1	Efflux pump mplx 0.6 | Cmpd fluor yeast inactive | Mdr1 pump inh inactive | Cdr2 pump inh inactive | CaCdr1 efflux inh inactive
O=C1CSC(=S)N1	none
COCCn1c(-c2ccc(-c3ccc([N+](=O)[O-])cc3Br)o2)nc2c1c(=O)[nH]c(=O)n2CC(C)C	none
CN(CC(=O)NC1CCCCC1)S(=O)(=O)c1ccc2c(c1)c(=O)n(C)c(=O)n2C	none
COc1ccc(/C=C/c2ccc3c(Br)ccc(O)c3n2)cc1	none
COc1cc(/C=C/C(=O)c2ccc([N+](=O)[O-])o2)ccc1O	LAP4 TOR yeast 232[may fluoresce violet], CIT2 TOR yeast inconclusive, Efflux pump mplx 0.8 | Cmpd fluor yeast inactive | Mdr1 pump inh inactive | Cdr2 pump inh inactive | CaCdr1 efflux inh inactive
COCC(=O)N1CCCc2ccccc21	none (no result: CIT2 TOR yeast)
CCCC(=O)C1=C(O)C(C(=O)OC)C(C)(C)CC1=NCCc1ccccc1 (configuration not stated)	none
Cc1cc(C)c(OCC(=O)OCC(=O)NNC(=O)c2ccccc2F)c(C)c1	none
COc1ccc(NC(=O)COc2nsnc2N2CCCCC2)cc1	Efflux pump mplx 9.0 | Cmpd fluor yeast inactive | Mdr1 pump inh inactive | Cdr2 pump inh inactive | CaCdr1 efflux inh inactive
C=C(C)C1CC=C(C)/C(=N/NC(=O)CNc2ccc(C)cc2C)C1 (configuration not stated)	none
CCOC(=O)C1=C(O)c2ccccc2C(=O)/C1=C\c1ccc(CC)cc1	none
CCOC(=O)c1ccc(Nc2cc(C)nc(-c3ccccc3)n2)cc1	Efflux pump mplx 30.7 | Cmpd fluor yeast inactive | Mdr1 pump inh inactive | Cdr2 pump inh inactive | CaCdr1 efflux inh inactive
COc1cccc(NC(=O)CN(C)C(=O)CC(NC(=O)c2ccccc2Cl)c2ccccc2)c1 (configuration not stated)	none
OC1(c2ccc(F)cc2)CCN(Cc2cccnc2)CC1	none
CC(=O)Nc1ccc(NC(=O)Cc2ccc(F)cc2)cc1	Efflux pump mplx 1.1 | Cmpd fluor yeast inactive | Mdr1 pump inh inactive | Cdr2 pump inh inactive | CaCdr1 efflux inh inactive
O=C(NCC(c1ccc(F)cc1)N1CCOCC1)c1ccccc1F (configuration not stated)	none
O=S(=O)(Nc1ccc(-c2ccc(N3CCOCC3)nn2)cc1)c1ccc(Cl)c(Cl)c1	Efflux pump mplx 0.8 | Cmpd fluor yeast inactive | Mdr1 pump inh inactive | Cdr2 pump inh inactive | CaCdr1 efflux inh inactive
CNc1nc2[nH]c(=O)c3c(c2s1)OC(N)=C(C#N)C3c1ccccc1 (configuration not stated)	Efflux pump mplx 9.7 | Cmpd fluor yeast inactive | Mdr1 pump inh inactive | Cdr2 pump inh inactive | CaCdr1 efflux inh inactive
COc1ccc(N2C(=O)CC(N3CCN(c4ccc(C(=O)c5cccnc5)cc4)CC3)C2=O)cc1 (configuration not stated)	Efflux pump mplx 9.8 | Cmpd fluor yeast inactive | Mdr1 pump inh inactive | Cdr2 pump inh inactive | CaCdr1 efflux inh inactive
COc1ccc(NC(=O)CSCC(=O)Nc2ccc(C)c(S(=O)(=O)N3CCCCCC3)c2)cc1	none
O=C(O)c1cc(NC(=O)c2ccco2)cc(NC(=O)c2ccco2)c1	none
COc1ccc(/C=C2\SC(=S)N(CCC(=O)NC3=NCCS3)C2=O)cc1OC	Efflux pump mplx 5.5 | Cmpd fluor yeast inactive | Mdr1 pump inh inactive | Cdr2 pump inh inactive | CaCdr1 efflux inh inactive
Cn1ccnc1SCC(=O)Nc1ccc2c(c1)OC(F)(F)O2	none
O=C(Nc1ccc(S(=O)(=O)Nc2ncccn2)cc1)c1cccc(Br)c1	none
CCOC(=O)c1ccccc1NC(=O)Cc1ccc(OC)c(S(=O)(=O)N2CCOCC2)c1	none
O=C(O)c1cccc(Nc2ccncc2[N+](=O)[O-])c1	Efflux pump mplx 1.2 | Cmpd fluor yeast inactive | Mdr1 pump inh inactive | Cdr2 pump inh inactive | CaCdr1 efflux inh inactive
O=C(CC1C(=O)NCCN1Cc1ccc(-c2ccccc2)cc1)NCc1ccccc1 (configuration not stated)	none
C=CCNC(=O)NC(=O)COC(=O)/C(C#N)=C/c1cc(C)n(CC(C)C)c1C	Efflux pump mplx 2.4 | Cmpd fluor yeast inactive | Mdr1 pump inh inactive | Cdr2 pump inh inactive | CaCdr1 efflux inh inactive
